Reference: PMC7862700, “An all-to-all approach to the identification of sequence-specific readers for epigenetic DNA modifications on cytosine”

Experiments:
Experiment in all cases: DAPPL (digital affinity profiling via proximity ligation, sequencing); 10 mM Tris-HCl pH 7.5, 50 mM NaCl, 1 mM DTT, 4% glycerol, room temperature, 30 min; GST-TFs on glutathione beads, 16-mer random dsDNA library, 0.1% formaldehyde crosslink after washing; high values mean tight binding
FEV = molecular target: T1, FEV (Homo sapiens, UniProt Q99581 1-238); conditions: protein: recombinant; tags: N-terminal GST; dsDNA, one strand shown
T1 sequence: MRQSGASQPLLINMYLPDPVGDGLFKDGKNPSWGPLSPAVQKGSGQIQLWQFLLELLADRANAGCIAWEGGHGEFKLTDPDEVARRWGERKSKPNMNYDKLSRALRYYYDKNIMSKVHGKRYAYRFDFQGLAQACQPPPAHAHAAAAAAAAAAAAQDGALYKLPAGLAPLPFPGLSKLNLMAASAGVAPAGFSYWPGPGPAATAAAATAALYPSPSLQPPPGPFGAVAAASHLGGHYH
In short: (§1)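 Human transcription factors carrying a GST fusion were produced in yeast, bound to glutathione beads, tagged with DNA barcodes and pooled together with a tag-only sample. Each pool was held with 200 nmole of a random double-stranded 16-mer DNA library in Tris/NaCl/DTT/glycerol buffer for 30 min at room temperature, then washed, crosslinked in 0.1% formaldehyde, proximity-ligated with BsaI/T4 ligase (1 h, 37 °C), PCR-amplified and sequenced on an Illumina NextSeq500. Binding signal is the read frequency of each hexamer for a given factor divided by its frequency in the tag-only sample.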

ETV5 = ETV5 (Homo sapiens, UniProt P41161 1-510); conditions: protein: recombinant; tags: N-terminal GST; dsDNA, one strand shown
Chain of ETV5 (P41161 whole entry): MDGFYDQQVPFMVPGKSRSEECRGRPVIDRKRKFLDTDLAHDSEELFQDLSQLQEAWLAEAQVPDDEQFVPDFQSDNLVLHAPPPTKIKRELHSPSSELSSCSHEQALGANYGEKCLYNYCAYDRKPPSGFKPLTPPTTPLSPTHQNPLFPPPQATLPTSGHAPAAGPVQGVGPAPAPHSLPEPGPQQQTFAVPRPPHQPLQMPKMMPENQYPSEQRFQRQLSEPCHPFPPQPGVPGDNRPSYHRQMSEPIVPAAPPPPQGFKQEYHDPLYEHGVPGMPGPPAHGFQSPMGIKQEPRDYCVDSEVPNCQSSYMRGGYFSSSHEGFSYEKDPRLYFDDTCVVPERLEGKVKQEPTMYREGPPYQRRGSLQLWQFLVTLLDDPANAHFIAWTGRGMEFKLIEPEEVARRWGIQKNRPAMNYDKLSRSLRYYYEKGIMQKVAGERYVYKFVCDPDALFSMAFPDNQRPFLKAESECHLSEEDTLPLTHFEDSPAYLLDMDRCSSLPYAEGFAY
In short: as §1

HSF1 = HSF1 (Homo sapiens, UniProt Q00613 1-529); conditions: protein: recombinant; tags: N-terminal GST; chain copies: 3; dsDNA, one strand shown
Chain of HSF1 (Q00613 whole entry): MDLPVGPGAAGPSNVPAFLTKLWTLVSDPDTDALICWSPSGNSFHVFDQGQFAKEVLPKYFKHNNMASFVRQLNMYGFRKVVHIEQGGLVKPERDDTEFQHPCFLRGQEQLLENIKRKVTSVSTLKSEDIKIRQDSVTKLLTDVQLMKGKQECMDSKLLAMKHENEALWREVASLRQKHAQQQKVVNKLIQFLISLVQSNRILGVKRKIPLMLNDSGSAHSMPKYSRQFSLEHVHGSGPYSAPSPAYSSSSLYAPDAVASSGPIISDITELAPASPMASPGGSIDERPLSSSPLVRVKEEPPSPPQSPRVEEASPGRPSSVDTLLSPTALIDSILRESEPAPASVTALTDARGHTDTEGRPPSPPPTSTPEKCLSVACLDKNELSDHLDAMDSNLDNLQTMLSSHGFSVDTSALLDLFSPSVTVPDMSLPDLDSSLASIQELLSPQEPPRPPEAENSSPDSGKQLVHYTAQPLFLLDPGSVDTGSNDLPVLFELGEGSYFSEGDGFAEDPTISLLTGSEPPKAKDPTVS
In short: as §1

SPIC = molecular target: T2, SPIC (Homo sapiens, UniProt Q8N5J4 1-248); conditions: protein: recombinant; tags: N-terminal GST; dsDNA, one strand shown
T2 sequence: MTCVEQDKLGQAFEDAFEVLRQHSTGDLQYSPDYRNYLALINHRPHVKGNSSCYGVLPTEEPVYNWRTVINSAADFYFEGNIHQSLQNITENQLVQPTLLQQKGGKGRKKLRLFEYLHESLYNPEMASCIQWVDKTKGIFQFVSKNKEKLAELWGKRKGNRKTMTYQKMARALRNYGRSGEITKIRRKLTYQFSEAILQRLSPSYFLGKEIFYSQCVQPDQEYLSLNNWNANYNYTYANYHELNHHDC
In short: as §1

ELF4 = ELF4 (Homo sapiens, UniProt Q99607 1-663); conditions: protein: recombinant; tags: N-terminal GST; dsDNA, one strand shown
Chain of ELF4 (Q99607 whole entry): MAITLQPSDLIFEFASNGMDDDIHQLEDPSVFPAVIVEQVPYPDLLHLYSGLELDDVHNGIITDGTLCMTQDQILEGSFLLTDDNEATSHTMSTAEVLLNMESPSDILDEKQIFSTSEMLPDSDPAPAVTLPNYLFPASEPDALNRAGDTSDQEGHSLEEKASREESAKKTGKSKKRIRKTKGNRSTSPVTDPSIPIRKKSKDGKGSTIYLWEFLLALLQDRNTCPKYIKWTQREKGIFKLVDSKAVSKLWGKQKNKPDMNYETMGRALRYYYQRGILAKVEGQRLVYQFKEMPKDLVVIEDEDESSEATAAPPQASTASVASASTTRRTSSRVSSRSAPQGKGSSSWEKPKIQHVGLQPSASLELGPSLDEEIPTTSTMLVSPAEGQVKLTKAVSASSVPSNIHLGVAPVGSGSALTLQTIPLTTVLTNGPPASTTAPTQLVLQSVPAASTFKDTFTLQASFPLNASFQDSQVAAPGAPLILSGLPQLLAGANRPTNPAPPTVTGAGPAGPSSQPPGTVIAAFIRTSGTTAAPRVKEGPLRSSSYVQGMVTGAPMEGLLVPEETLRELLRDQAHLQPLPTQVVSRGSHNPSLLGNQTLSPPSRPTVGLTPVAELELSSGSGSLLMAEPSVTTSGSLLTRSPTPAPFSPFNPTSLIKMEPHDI
In short: as §1

ELK4 = molecular target: T3, ELK4 (Homo sapiens, UniProt P28324-2 1-405); conditions: protein: recombinant; tags: N-terminal GST; dsDNA, one strand shown
T3 sequence: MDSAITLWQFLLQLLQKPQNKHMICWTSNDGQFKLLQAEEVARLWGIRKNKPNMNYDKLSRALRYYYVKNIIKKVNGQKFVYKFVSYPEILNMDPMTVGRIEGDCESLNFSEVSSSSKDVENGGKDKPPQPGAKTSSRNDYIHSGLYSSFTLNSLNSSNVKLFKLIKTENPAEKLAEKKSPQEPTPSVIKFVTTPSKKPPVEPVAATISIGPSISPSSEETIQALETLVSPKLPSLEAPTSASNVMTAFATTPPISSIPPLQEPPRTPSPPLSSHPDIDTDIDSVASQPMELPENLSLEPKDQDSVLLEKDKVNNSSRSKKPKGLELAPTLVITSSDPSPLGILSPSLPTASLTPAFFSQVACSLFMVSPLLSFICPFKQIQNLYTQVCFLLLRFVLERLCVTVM
In short: as §1

ETV2 = molecular target: T4, ETV2 (Homo sapiens, UniProt O00321 1-342); conditions: protein: recombinant; tags: N-terminal GST; dsDNA, one strand shown
T4 sequence: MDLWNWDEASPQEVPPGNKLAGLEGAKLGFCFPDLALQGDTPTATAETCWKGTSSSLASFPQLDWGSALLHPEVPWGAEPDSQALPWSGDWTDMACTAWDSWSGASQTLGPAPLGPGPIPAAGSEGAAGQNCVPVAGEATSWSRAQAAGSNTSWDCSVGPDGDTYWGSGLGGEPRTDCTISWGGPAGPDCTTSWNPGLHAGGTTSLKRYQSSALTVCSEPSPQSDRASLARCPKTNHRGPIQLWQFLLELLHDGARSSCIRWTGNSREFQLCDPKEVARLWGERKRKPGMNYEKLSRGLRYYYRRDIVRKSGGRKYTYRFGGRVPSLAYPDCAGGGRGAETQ
In short: as §1

ELF3 = molecular target: T5, ELF3 (Homo sapiens, UniProt P78545 1-371); conditions: protein: recombinant; tags: N-terminal GST; dsDNA, one strand shown
T5 sequence: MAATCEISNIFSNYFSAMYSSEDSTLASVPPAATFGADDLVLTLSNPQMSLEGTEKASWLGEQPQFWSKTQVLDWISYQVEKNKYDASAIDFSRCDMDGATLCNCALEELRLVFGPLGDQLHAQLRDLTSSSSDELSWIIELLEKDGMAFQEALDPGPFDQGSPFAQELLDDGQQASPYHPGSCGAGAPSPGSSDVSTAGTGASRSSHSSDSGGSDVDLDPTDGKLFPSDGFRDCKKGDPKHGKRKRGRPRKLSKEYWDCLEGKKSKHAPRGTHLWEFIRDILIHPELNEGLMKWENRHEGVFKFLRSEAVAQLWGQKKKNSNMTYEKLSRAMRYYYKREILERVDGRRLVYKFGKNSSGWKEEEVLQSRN
In short: as §1

CRX = CRX (Homo sapiens, UniProt O43186 1-299); conditions: protein: recombinant; tags: N-terminal GST; dsDNA, one strand shown
Chain of CRX (O43186 whole entry): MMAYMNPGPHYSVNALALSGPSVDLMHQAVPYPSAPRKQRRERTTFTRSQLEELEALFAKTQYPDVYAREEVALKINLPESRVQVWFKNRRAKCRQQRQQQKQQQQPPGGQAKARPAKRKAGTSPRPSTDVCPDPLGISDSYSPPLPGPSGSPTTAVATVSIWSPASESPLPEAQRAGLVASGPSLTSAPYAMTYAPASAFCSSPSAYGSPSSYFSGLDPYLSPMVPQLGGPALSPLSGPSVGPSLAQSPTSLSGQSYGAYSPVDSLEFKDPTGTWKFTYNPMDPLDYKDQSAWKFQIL
In short: as §1

ETV1 = ETV1 (Homo sapiens, UniProt P50549 1-477); conditions: protein: recombinant; tags: N-terminal GST; dsDNA, one strand shown
Chain of ETV1 (P50549 whole entry): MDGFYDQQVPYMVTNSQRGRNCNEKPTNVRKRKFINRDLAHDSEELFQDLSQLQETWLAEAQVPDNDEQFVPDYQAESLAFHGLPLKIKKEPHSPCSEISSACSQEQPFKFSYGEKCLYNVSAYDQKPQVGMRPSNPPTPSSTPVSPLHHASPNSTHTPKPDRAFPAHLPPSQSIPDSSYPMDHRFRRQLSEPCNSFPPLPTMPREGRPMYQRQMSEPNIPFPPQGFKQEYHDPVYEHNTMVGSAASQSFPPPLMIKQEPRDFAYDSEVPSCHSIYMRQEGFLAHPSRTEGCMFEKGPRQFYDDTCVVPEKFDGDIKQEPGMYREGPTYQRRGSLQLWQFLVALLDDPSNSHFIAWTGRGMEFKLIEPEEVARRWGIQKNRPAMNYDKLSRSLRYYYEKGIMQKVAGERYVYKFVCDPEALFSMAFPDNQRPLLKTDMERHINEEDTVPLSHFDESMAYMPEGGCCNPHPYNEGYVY
In short: as §1

Sequence | binding signal (FEV) | binding signal (ETV5) | binding signal (HSF1) | binding signal (SPIC) | binding signal (ELF4) | binding signal (ELK4) | binding signal (ETV2) | binding signal (ELF3) | binding signal (CRX) | binding signal (ETV1)
TTATTT | 1.41 fold enrichment (6-mer frequency, TF over GST control) | 1.47 fold enrichment (6-mer frequency, TF over GST control) | 1.64 fold enrichment (6-mer frequency, TF over GST control) | 1.48 fold enrichment (6-mer frequency, TF over GST control) | 1.32 fold enrichment (6-mer frequency, TF over GST control) | 1.43 fold enrichment (6-mer frequency, TF over GST control) | 1.26 fold enrichment (6-mer frequency, TF over GST control) | 1.55 fold enrichment (6-mer frequency, TF over GST control) | 2.43 fold enrichment (6-mer frequency, TF over GST control) | 1.52 fold enrichment (6-mer frequency, TF over GST control)
ATGAAC | 1.26 fold enrichment (6-mer frequency, TF over GST control) | 1.29 fold enrichment (6-mer frequency, TF over GST control) | 1.21 fold enrichment (6-mer frequency, TF over GST control) | 1.39 fold enrichment (6-mer frequency, TF over GST control) | 1.36 fold enrichment (6-mer frequency, TF over GST control) | 1.31 fold enrichment (6-mer frequency, TF over GST control) | 1.11 fold enrichment (6-mer frequency, TF over GST control) | 1.38 fold enrichment (6-mer frequency, TF over GST control) | 1.13 fold enrichment (6-mer frequency, TF over GST control) | 1.38 fold enrichment (6-mer frequency, TF over GST control)
TGCTTT | 1.05 fold enrichment (6-mer frequency, TF over GST control) | 1.05 fold enrichment (6-mer frequency, TF over GST control) | 1.05 fold enrichment (6-mer frequency, TF over GST control) | 1.16 fold enrichment (6-mer frequency, TF over GST control) | 1.14 fold enrichment (6-mer frequency, TF over GST control) | 1.23 fold enrichment (6-mer frequency, TF over GST control) | 1.12 fold enrichment (6-mer frequency, TF over GST control) | 1.05 fold enrichment (6-mer frequency, TF over GST control) | 1.09 fold enrichment (6-mer frequency, TF over GST control) | 1.06 fold enrichment (6-mer frequency, TF over GST control)
CTTCTC | 1.35 fold enrichment (6-mer frequency, TF over GST control) | 1.27 fold enrichment (6-mer frequency, TF over GST control) | 2.19 fold enrichment (6-mer frequency, TF over GST control) | 1.55 fold enrichment (6-mer frequency, TF over GST control) | 1.39 fold enrichment (6-mer frequency, TF over GST control) | 1.42 fold enrichment (6-mer frequency, TF over GST control) | 1.39 fold enrichment (6-mer frequency, TF over GST control) | 1.47 fold enrichment (6-mer frequency, TF over GST control) | 1.56 fold enrichment (6-mer frequency, TF over GST control) | 1.39 fold enrichment (6-mer frequency, TF over GST control)
AATGGT | 1.27 fold enrichment (6-mer frequency, TF over GST control) | 1.46 fold enrichment (6-mer frequency, TF over GST control) | 1.05 fold enrichment (6-mer frequency, TF over GST control) | 1.35 fold enrichment (6-mer frequency, TF over GST control) | 1.43 fold enrichment (6-mer frequency, TF over GST control) | 1.38 fold enrichment (6-mer frequency, TF over GST control) | 1.32 fold enrichment (6-mer frequency, TF over GST control) | 1.25 fold enrichment (6-mer frequency, TF over GST control) | 1.1 fold enrichment (6-mer frequency, TF over GST control) | 1.43 fold enrichment (6-mer frequency, TF over GST control)
TCCTAA | 1.41 fold enrichment (6-mer frequency, TF over GST control) | 1.4 fold enrichment (6-mer frequency, TF over GST control) | 1.66 fold enrichment (6-mer frequency, TF over GST control) | 1.38 fold enrichment (6-mer frequency, TF over GST control) | 1.44 fold enrichment (6-mer frequency, TF over GST control) | 1.39 fold enrichment (6-mer frequency, TF over GST control) | 1.47 fold enrichment (6-mer frequency, TF over GST control) | 1.57 fold enrichment (6-mer frequency, TF over GST control) | 2.09 fold enrichment (6-mer frequency, TF over GST control) | 1.32 fold enrichment (6-mer frequency, TF over GST control)
CGTTTT | 1.19 fold enrichment (6-mer frequency, TF over GST control) | 1.21 fold enrichment (6-mer frequency, TF over GST control) | 1.12 fold enrichment (6-mer frequency, TF over GST control) | 1.29 fold enrichment (6-mer frequency, TF over GST control) | 1.16 fold enrichment (6-mer frequency, TF over GST control) | 1.22 fold enrichment (6-mer frequency, TF over GST control) | 1.35 fold enrichment (6-mer frequency, TF over GST control) | 1.08 fold enrichment (6-mer frequency, TF over GST control) | 1.04 fold enrichment (6-mer frequency, TF over GST control) | 1.17 fold enrichment (6-mer frequency, TF over GST control)
TGGGAT | 1.18 fold enrichment (6-mer frequency, TF over GST control) | 1.19 fold enrichment (6-mer frequency, TF over GST control) | 1.47 fold enrichment (6-mer frequency, TF over GST control) | 1.17 fold enrichment (6-mer frequency, TF over GST control) | 1.2 fold enrichment (6-mer frequency, TF over GST control) | 1.39 fold enrichment (6-mer frequency, TF over GST control) | 1.14 fold enrichment (6-mer frequency, TF over GST control) | 1.12 fold enrichment (6-mer frequency, TF over GST control) | 1.9 fold enrichment (6-mer frequency, TF over GST control) | 1.25 fold enrichment (6-mer frequency, TF over GST control)
